The panel holds about 79,000 compounds, 15% with a hit somewhere; the sample as a whole holds those more often. Cut-off read from the data, not from the text of the source: active = growth inhibition above about 70%; inactive = the rest. Where a SMILES comes first, the peptide text is derived from it. The star is where a group is joined. Cbz = O=C(OCc1ccccc1)*
Experiments:
[1] = NCI Yeast Anticancer Drug Screen. Data for the rad50 strain (AID 155);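 note: 0% = growth of vehicle-only cultures of the same strain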; conditions: S. cerevisiae rad50 strain growth inhibition; at 50.0 µM; active compounds read high
In short: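 A DNA repair-deficient yeast mutant serves as the test organism; compound-induced growth inhibition is calculated against vehicle-treated cells.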

[2] = NCI Yeast Anticancer Drug Screen. Data for the mec2-1 strain (AID 157); conditions: S. cerevisiae mec2-1 strain, at 50.0 µM, active compounds read high
In short: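 Mutant yeast (mec2-1) grown with compound; growth inhibition relative to vehicle control reported.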

[3] = NCI Yeast Anticancer Drug Screen. Data for the sgs1 mgt1 strain (AID 161);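 note: 0% = growth of cultures given vehicle only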; conditions: S. cerevisiae sgs1 mgt1 strain, at 50.0 µM, active compounds read high
In short: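 This yeast growth screen uses a strain with defined DNA-repair lesions; compound-treated growth is compared with vehicle-treated growth.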

[4] = NCI Yeast Anticancer Drug Screen. Data for the cln2 rad14 strain (AID 165);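 note: 0% = growth equal to vehicle treated cultures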; conditions: S. cerevisiae cln2 rad14 strain, at 50.0 µM, active compounds read high
In short: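 Readout is yeast growth inhibition versus vehicle-treated controls, using a strain with cln2 and rad14 alterations exposed to compound.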

[5] = NCI Yeast Anticancer Drug Screen. Data for the bub3 strain (AID 167); conditions: S. cerevisiae bub3 mutant strain, at 50.0 µM, active compounds read high
In short: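 Inhibition values come from growth of compound-treated mutant yeast normalised to vehicle-treated controls.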

[6] = NCI Yeast Anticancer Drug Screen. Data for the mlh1 rad18 strain (AID 175); conditions: S. cerevisiae mlh1 rad18 strain growth inhibition; at 50.0 µM; active compounds read high
In short: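 Genetically defined yeast (DNA repair-deficient) exposed to compounds; growth inhibition determined relative to vehicle.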

Measured: growth inhibition

C[S+](C)CCOC(=O)C(=[N+]=[N-])c1ccc([N+](=O)[O-])cc1
inactive: [1] 32.5% | [2] 9.8% | [3] 44.3% | [4] 25.8% | [5] 9.9% | [6] 59.4%

C[NH-].C[NH-].C[NH-].C[NH-].O=C(O)c1cc(C(=O)O)c(C(=O)O)cc1C(=O)O.[Pt+2].[Pt+2]
inactive: [1] -6.25% | [2] -2.6% | [3] -2.05% | [4] -36% | [5] 0.55% | [6] 13.3%

COc1cc2c(cc1O)CN1Cc3c(ccc(OC)c3O)C2C1 (configuration not stated)
inactive: [1] -16% | [2] -14.4% | [3] -1.8% | [4] -1.15% | [5] -11.5% | [6] 0.65%

CC1=NC(=O)CNN1C1=NNC2(C(=O)N1)c1ccccc1-c1ccccc12
inactive: [1] -11.1% | [2] -7.3% | [3] -15.2% | [4] 0.85% | [5] -7.3% | [6] -25.1%

O=C(COc1ccccc1)Nc1cccc2ccccc12
inactive: [1] 4.5% | [2] 24.5% | [3] 6.6% | [4] -3.7% | [5] 10.4% | [6] 29.2%

Cc1ccc(C(=O)C(O)c2ccc(C)cc2)cc1 (configuration not stated)
inactive: [1] 35.6% | [2] -34.6% | [3] 4.95% | [4] -24.1% | [5] 0.55% | [6] -7.05%

OCC1CC(O)CN2CCc3c([nH]c4ccccc34)C2C1 (configuration not stated)
inactive: [1] 4.6% | [2] 3.25% | [3] 11.3% | [4] -5.2% | [5] 0.1% | [6] 2.8%

O=c1[nH]c(-c2ccccc2N=NN2CCCCC2)nc2ccccc12
inactive: [1] -4.05% | [2] -2.35% | [3] -2.6% | [4] -11.8% | [5] -4.45% | [6] 1.8%

OCC1CCCCCCCCCC1
inactive: [1] 36.3% | [2] -10.7% | [3] 29.8% | [4] 25.1% | [5] 20.1% | [6] 44.5%

CCN1OCC(C)(C(=O)OC)C1C (configuration not stated)
inactive: [1] -13.9% | [2] -13.1% | [3] -10.7% | [4] -31% | [5] 9.9% | [6] -21.1%

C/C(CC(=O)Nc1ccc(C)c(C)c1)=N\NC(N)=O
inactive: [1] -31.9% | [2] -28.6% | [3] -0.7% | [4] -5.35% | [5] -22% | [6] -24.2%

Cn1c(=S)[nH]c2sc3c(c2c1=O)CCCCC3
inactive: [1] 12.2% | [2] -0.6% | [3] 8.25% | [4] 6.65% | [5] -4.05% | [6] 8.4%

O=C(O)C(=O)Cc1ccc(Br)cc1[N+](=O)[O-]
inactive: [1] 5.45% | [2] -6.6% | [3] 1.8% | [4] -3% | [5] 1.45% | [6] 12.2%

COc1ccc(OC)c(C(c2cc(OC)ccc2OC)C(Cl)(Cl)Cl)c1
inactive: [1] 0.45% | [2] -13.2% | [3] -5.3% | [4] -6.45% | [5] -6% | [6] 14.6%

[C-]#[N+]C([N+]#[C-])=C(C)OCC
inactive: [1] 7.9% | [2] 5.1% | [3] -5.2% | [4] 10.8% | [5] 21.6% | [6] 2.5%

O=C(NC1CCCCC1)C1C2CC3OC(=O)C1C3C2 (configuration not stated)
inactive: [1] -10.8% | [2] -19.2% | [3] 37.1% | [4] -27.6% | [5] 20.5% | [6] -10.1%

Oc1ccccc1C=Nc1ccc(Cl)cc1
inactive: [1] -1.35% | [2] 3.6% | [3] -5.5% | [4] -12.7% | [5] -21.6% | [6] 6.85%

N#Cc1nc(C2=C(Cl)c3ccccc3OC2)[nH]c1C#N
inactive: [1] 40% | [2] 42.9% | [3] 46.5% | [4] 56.5% | [5] 50.6% | [6] 31.8%

CSC(=S)n1nc(C)c(N=Nc2ccccc2[N+](=O)[O-])c1C
inactive: [1] 26.5% | [2] -2.85% | [3] 0.15% | [4] 5.05% | [5] 7.95% | [6] 7.75%

O=C(O)C(Cl)(c1ccccc1)c1ccccc1
inactive: [1] -6.5% | [2] -13% | [3] 7.5% | [4] -19.9% | [5] 3.55% | [6] -12.8%

CN1CCC(c2ccccc2)(C(O)(c2ccccc2)c2ccccc2)CC1
inactive: [1] 3.15% | [2] 1.25% | [3] -6% | [4] 12.1% | [5] 0.65% | [6] 12.7%

Cc1oc([N+](=O)[O-])cc1C(=O)O
inactive: [1] 10.5% | [2] 7.5% | [3] -1.65% | [4] -69.7% | [5] -20.1% | [6] -8.25%

O=C(O)c1cc(=O)c2cc(Cc3ccccc3)ccc2[nH]1
inactive: [1] 4.7% | [2] 6.5% | [3] 10.4% | [4] 9.8% | [5] 11.1% | [6] 12.8%

COc1ccc(CCNC(=O)C(=O)c2c[nH]c3ccccc23)cc1OC
inactive: [1] 12.6% | [2] 18.8% | [3] 22.4% | [4] 14.3% | [5] 9.55% | [6] 25.2%

CC1(C)OC(=O)C(C)(C)OC1=O
inactive: [1] -11.7% | [2] -5% | [3] 7.05% | [4] 12.3% | [5] 8.4% | [6] -3.15%

N#CN=C(N(Cc1ccccc1)Cc1ccccc1)N(Cc1ccccc1)Cc1ccccc1
inactive: [1] -3.65% | [2] -12.4% | [3] -18.6% | [4] 20.6% | [5] 12.4% | [6] -14.1%

CC(C(O)C(F)(F)F)[N+](=O)[O-] (configuration not stated)
inactive: [1] -1.7% | [2] -4.5% | [3] 8.65% | [4] -5.2% | [5] -2.05% | [6] 17.2%

COC1=C(C#N)C(c2ccccc2)CC(N)=N1 (configuration not stated)
inactive: [1] 1.55% | [2] -11.1% | [3] -10.1% | [4] 2.1% | [5] -1% | [6] 20.4%

CSc1nc[nH]c1C(N)=S
inactive: [1] -13.1% | [2] 3% | [3] 2.6% | [4] -7.4% | [5] -24.4% | [6] 8.7%

C[C@]12CC[C@@H]3c4cc(C=O)c(OCc5ccccc5)cc4CC[C@H]3[C@@H]1CCC2OCc1ccccc1 (some centres not stated)
inactive: [1] 12.4% | [2] -8.15% | [3] 0.45% | [4] 2.9% | [5] -2.65% | [6] -0.95%

c1ccc(NCc2nc3ccccc3[nH]2)cc1
inactive: [1] -1.6% | [2] -7.55% | [3] -10.4% | [4] 24.3% | [5] 7.6% | [6] 1.15%

CSc1nc(NC2OCC(O)C(O)C2O)c(Br)c(=O)n1C (configuration not stated)
inactive: [1] 9.05% | [2] 15.8% | [3] -0.75% | [4] 1.95% | [5] 6.3% | [6] 36%

NC(=O)c1cccc2c1OCO2
inactive: [1] -8.75% | [2] 9.7% | [3] -7.35% | [4] -10.6% | [5] -0.6% | [6] -5.25%

OCC(CN1CCCCC1)(CN1CCCCC1)CN1CCCCC1
inactive: [1] -47.8% | [2] -68.7% | [3] -14.6% | [4] -7.05% | [5] -5.2% | [6] -32.4%

Cc1ccc(-n2nc(C)cc2C)nn1
inactive: [1] -3.55% | [2] 11.2% | [3] -9.75% | [4] -25.7% | [5] 26.6% | [6] -13.8%

CN(N=O)c1c([N+](=O)[O-])cc2c(c1[N+](=O)[O-])Cc1ccccc1-2
inactive: [1] 0.4% | [2] -4.3% | [3] -8.8% | [4] 17.6% | [5] 14.7% | [6] 19.4%

CCC1CC/C(=N\Nc2ccc([N+](=O)[O-])cc2[N+](=O)[O-])c2ccc3c(C)ccc(C)c3c21 (configuration not stated)
inactive: [1] -1% | [2] 7.25% | [3] -8.7% | [4] -14.2% | [5] -2.5% | [6] 6.8%

C(/Cc1ccc2c(c1)OCO2)=N\NC1=NCCN1
inactive: [1] -8.5% | [2] -0.55% | [3] 1.55% | [4] -19.4% | [5] 5.2% | [6] 18.1%

CN1C(=O)C(O)Nc2ncncc21 (configuration not stated)
inactive: [1] -5.15% | [2] -19.9% | [3] -4.55% | [4] -45.7% | [5] 2.45% | [6] -33.2%

COc1cc(C(c2cc3c(cc2OC(C)=O)OCO3)C(C(C)=O)C(C)=O)cc(OC)c1OC (configuration not stated)
inactive: [1] 3.55% | [2] 27.8% | [3] -5.1% | [4] -4% | [5] 4.35% | [6] -1.8%

COC(=O)C(CC(C)C)NC(=O)C(CCCN=C(N)N)NC(=O)OCc1ccccc1 (stereo not drawn) (Cbz-Arg-Leu-OMe; configuration not given here)
inactive: [1] -27.7% | [2] -17.6% | [3] -15.7% | [4] 4.15% | [5] -10.3% | [6] -12.8%

Cc1cccnc1NC=O
inactive: [1] -10.7% | [2] -12.2% | [3] -4.8% | [4] -17.6% | [5] -24.7% | [6] -9.7%

— PubChem BioAssay (NCI)
